Test results: PubChem BioAssay (NCI)
Compounds without any hit were thinned out: in the full panel of roughly 79,000, 15% have a hit. Rule as the data show it: active = growth inhibition above about 70%; inactive = the rest.

Key:
[1] = NCI Yeast Anticancer Drug Screen. Data for the mec2-1 strain (AID 157); conditions: S. cerevisiae mec2-1 strain, at 50.0 µM, stronger effect = higher value
Method in brief: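 Compounds were applied to mec2-1 yeast cells. Their growth was then compared with that of vehicle-treated cultures to give growth inhibition.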

[2] = NCI Yeast Anticancer Drug Screen. Data for the sgs1 mgt1 strain (AID 161);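 also: 0% = growth of cultures given vehicle only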; conditions: S. cerevisiae sgs1 mgt1 strain, at 50.0 µM, stronger effect = higher value
Method in brief: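 Yeast cells carrying a defined DNA-repair defect were exposed to test compounds. Growth inhibition was measured relative to vehicle-treated controls.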

[3] = NCI Yeast Anticancer Drug Screen. Data for the cln2 rad14 strain (AID 165);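 also: 0% = growth equal to vehicle treated cultures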; conditions: S. cerevisiae cln2 rad14 strain, at 50.0 µM, stronger effect = higher value
Method in brief: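 Strain: cln2 rad14 yeast, altered in cell cycle control and DNA damage repair. Read-out: growth inhibition vs vehicle.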

[4] = NCI Yeast Anticancer Drug Screen. Data for the bub3 strain (AID 167); conditions: S. cerevisiae bub3 mutant strain, at 50.0 µM, stronger effect = higher value
Method in brief: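 Mutant yeast screening strain plus compound; vehicle-treated cultures serve as the 0% inhibition reference.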

[5] = NCI Yeast Anticancer Drug Screen. Data for the mlh1 rad18 strain (AID 175); conditions: S. cerevisiae mlh1 rad18 strain growth inhibition; at 50.0 µM; stronger effect = higher value
Method in brief: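 A repair-deficient yeast strain is exposed to test compound, and growth is scored relative to vehicle-treated controls.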

Measured: growth inhibition

CCCCNC(=O)C(=O)NCCCC
inactive: [1] 7.2% | [2] 4.6% | [3] 28.6% | [4] 7% | [5] 1.75%

COC(=O)c1[nH]c(=O)c(C#N)c(C(=O)OC)c1C(=O)c1ccccc1
inactive: [1] -6.4% | [2] 10.5% | [3] 19.2% | [4] -25.1% | [5] 12%

CC(O)COc1ccc(-c2ccccc2)cc1 (stereo unspecified)
inactive: [1] -2.9% | [2] 33% | [3] 15.9% | [4] 28.1% | [5] 19.9%

CCOC(=O)/C(=C/c1ccc(OC)cc1)N(CC)CC
inactive: [1] -22.7% | [2] -17.4% | [3] 0.5% | [4] -19.1% | [5] -20.4%

NC(=O)c1ccc(N=C(N)N=C(N)N)cc1
inactive: [1] -15.6% | [2] -20% | [3] -36.2% | [4] -11.8% | [5] -2.05%

CC(C)=C(NC(=O)c1ccccc1)C(=O)O
inactive: [1] 0.35% | [2] -5.25% | [3] 22% | [4] -2.7% | [5] 12.9%

CC(=O)N(C)c1ccc([N+](=O)[O-])cc1
inactive: [1] -5.6% | [2] 21.2% | [3] 26.2% | [4] 24.4% | [5] 1.3%

CCC(=O)Oc1ccc(OC)cc1
inactive: [1] -13.4% | [2] 2.9% | [3] 29.4% | [4] 3.9% | [5] 23.6%

Nc1ccc(NC(=O)c2cccc(N)c2)cc1
inactive: [1] 3.5% | [2] 6.4% | [3] -7.8% | [4] 19.2% | [5] 22%

CCOC(=O)C(O)C(O)C(=O)OCC (stereo unspecified)
inactive: [2] -29.3% | [3] -16.7% | [4] -2.85% | [5] 7.85%

Cc1ccc(N)cc1[N+](=O)[O-]
inactive: [1] 2% | [2] 6.2% | [3] 18.2% | [4] 15.4% | [5] 15.8%

O=S(=O)(O)c1ccc(Cl)c(Cl)c1
inactive: [1] -15% | [2] -3.4% | [3] 15.4% | [4] -19.5% | [5] -2.25%

O=S(=O)(O)c1cc(O)c2c(N=Cc3ccccc3O)c(S(=O)(=O)O)ccc2c1
inactive: [1] -9.6% | [2] 6.55% | [3] -2.45% | [4] 17% | [5] 8.3%

CC1(C)/C(=C\CO)C2CCC1C2 (stereo unspecified)
inactive: [1] 0.05% | [2] 1.95% | [3] -4.95% | [4] -2.65% | [5] 3.7%

O=C1C=CC(=O)N1c1ccc(I)cc1Cl
inactive: [1] 18.3% | [2] 44.1% | [3] 23.8% | [5] 22.1%

COc1ccccc1NC(=O)c1cc2cc(Br)ccc2cc1O
inactive: [1] 41.1% | [2] 55.7% | [3] 41.6% | [4] 49% | [5] 34.2%

O=C(Cc1nc2ccc([N+](=O)[O-])cc2nc1CC(=O)c1ccccc1)c1ccccc1
inactive: [1] 9.35% | [2] -10.5% | [3] 2.75% | [4] 13.2% | [5] -1.1%

O=C(Cc1ccccc1)Cc1ccccc1
inactive: [1] -5% | [2] -0.45% | [3] -3.3% | [4] -8.65% | [5] 13.6%

CN(C)Cc1cc(C(C)(C)CC(C)(C)C)ccc1O
inactive: [1] -3.2% | [2] 6.3% | [3] -43.9% | [4] 17.1% | [5] 42.5%

O=C(/C=C/C(=O)c1ccccc1)c1ccccc1
inactive: [1] 16.4% | [2] 28.1% | [3] -31.4% | [4] 36% | [5] 51.1%

Oc1ccc(Cc2ccccc2)c2cccnc12
inactive: [1] -8.6% | [2] -12.7% | [4] -17.1%

CCCCC1(CC)COC(CCC)OC1 (stereo unspecified)
inactive: [1] 2.15% | [2] 12.7% | [3] -22.6% | [4] -12.2% | [5] 11.5%
